# Target: pT7_6His-AlfaTag-HOXD13 (human, UniProt P35453 263-343)
# Assay: PADIT-seq
# Details: dsDNA, one strand shown
# pT7_6His-AlfaTag-HOXD13, sequence (P35453 263-343): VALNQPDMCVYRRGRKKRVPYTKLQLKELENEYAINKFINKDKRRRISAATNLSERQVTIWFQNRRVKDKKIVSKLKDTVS
row,Sequence,binding signal
1,CTCGAGGATATCAAGATCTGGCCTCGGCTCTGTAAAAGGAACCTCTAGCTAGCCGACTCACTATAGGGATAATCGCCCTGAGCAAAGACC,1.83 ± 0.0871 log2FC
2,CTCGAGGATATCAAGATCTGGCCTCGGCATTTTATCAGGAACCTCTAGCTAGCCGACTCACTATAGGGATAATCGCCCTGAGCAAAGACC,2.32 ± 0.0735 log2FC
3,CTCGAGGATATCAAGATCTGGCCTCGGCGCGCCGGCGGGAACCTCTAGCTAGCCGACTCACTATAGGGATAATCGCCCTGAGCAAAGACC,-1.04 ± 0.18 log2FC
4,CTCGAGGATATCAAGATCTGGCCTCGGCGAGCTAAAAGGAACCTCTAGCTAGCCGACTCACTATAGGGATAATCGCCCTGAGCAAAGACC,-0.842 ± 0.11 log2FC
5,CTCGAGGATATCAAGATCTGGCCTCGGCCTCTTAAAAGGAACCTCTAGCTAGCCGACTCACTATAGGGATAATCGCCCTGAGCAAAGACC,2.2 ± 0.0925 log2FC
6,CTCGAGGATATCAAGATCTGGCCTCGGCGTGTTAAAAGGAACCTCTAGCTAGCCGACTCACTATAGGGATAATCGCCCTGAGCAAAGACC,1.46 ± 0.0736 log2FC
7,CTCGAGGATATCAAGATCTGGCCTCGGCTCAGTAAAAGGAACCTCTAGCTAGCCGACTCACTATAGGGATAATCGCCCTGAGCAAAGACC,1.56 ± 0.0915 log2FC
8,CTCGAGGATATCAAGATCTGGCCTCGGCGTTTTAATAGGAACCTCTAGCTAGCCGACTCACTATAGGGATAATCGCCCTGAGCAAAGACC,2.63 ± 0.0918 log2FC
9,CTCGAGGATATCAAGATCTGGCCTCGGCTCGATAAAAGGAACCTCTAGCTAGCCGACTCACTATAGGGATAATCGCCCTGAGCAAAGACC,1.03 ± 0.106 log2FC
10,CTCGAGGATATCAAGATCTGGCCTCGGCCGCTAACGCGGAACCTCTAGCTAGCCGACTCACTATAGGGATAATCGCCCTGAGCAAAGACC,-0.899 ± 0.132 log2FC

# Source: article doi:10.1101/2024.03.05.583629
